In the supplement of paper PMC10849652:
About 8,800 targets were measured; listed, in parts, are those with a hit and a random draw of the rest. About 0.5% of all pairs of compound and target were hits.

Tests used:
Test in all cases: log2 fold change, soluble protein after heating vs DMSO (PISA); higher = thermal stabilisation; K562 lysate, 10 uM; active = over 0.2 and 3.5 SD of the protein, either way, in both replicates (recomputed)
alvocidib = compound: CN1CC[C@H](c2c(O)cc(O)c3c(=O)cc(-c4ccccc4Cl)oc23)[C@H](O)C1 [alvocidib]
Summary of the method: (§1)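 Following dounce homogenisation of K562 pellets in PBS pH 7.4 with 1 mM MgCl2, crude extract at 1 mg/mL protein was incubated for 30 min with 10 μM compound. Aliquots were then heated for 3 min over 48°C-58°C and pooled, NP-40 was added to 0.5% at 4°C, and soluble protein was recovered as the supernatant at 21,000xg for 90 min. Channel-sum-equalised TMTpro 16plex LC-MS/MS quantified this protein. Each value, from duplicates, is a log-two fold change in thermal stability relative to solvent controls.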

Tubastatin A = compound: CN1CCc2c(c3ccccc3n2Cc2ccc(C(=O)NO)cc2)C1 [Tubastatin A]
Summary of the method: as §1

[1] = compound: CNC(=O)C1=CC=CC=C1NC2=NC(=NC=C2Cl)NC3=C(C=C(C=C3)N4CCOCC4)OC
Summary of the method: as §1

defactinib = compound: CNC(=O)c1ccc(Nc2ncc(C(F)(F)F)c(NCc3nccnc3N(C)S(C)(=O)=O)n2)cc1 [defactinib]
Summary of the method: as §1

[2] = compound: CNc1nc(-c2ccc3c(N)n[nH]c3c2)cc(N2C[C@@H](C(=O)NC3CCCCC3)CC[C@H]2C)n1
Summary of the method: as §1

encorafenib = compound: COC(=O)N[C@@H](C)CNc1nccc(-c2cn(C(C)C)nc2-c2cc(Cl)cc(NS(C)(=O)=O)c2F)n1 [encorafenib]
Summary of the method: as §1

[3] = compound: COC(=O)[C@H](CCSC)NC(=O)C1=C(C=C(C=C1)NC[C@H](CS)N)C2=CC=CC=C2
Summary of the method: as §1

[4] = compound: COc1cc2nc(-c3cc(F)ccc3O)nc(N[C@@H]3CNC[C@H]3C(C)(C)O)c2cc1OC
Summary of the method: as §1

lapatinib = compound: CS(=O)(=O)CCNCc1ccc(-c2ccc3ncnc(Nc4ccc(OCc5cccc(F)c5)c(Cl)c4)c3c2)o1 [lapatinib]
Summary of the method: as §1

pictilisib = compound: CS(=O)(=O)N1CCN(Cc2cc3nc(-c4cccc5[nH]ncc45)nc(N4CCOCC4)c3s2)CC1 [pictilisib]
Summary of the method: as §1

crizotinib = compound: C[C@@H](Oc1cc(-c2cnn(C3CCNCC3)c2)cnc1N)c1c(Cl)ccc(F)c1Cl [crizotinib]
Summary of the method: as §1

[5] = compound: C[C@H](C1=CC=C(C=C1)C(=O)NC2=C3C=CNC3=NC=C2)N
Summary of the method: as §1

duvelisib = compound: C[C@H](Nc1ncnc2nc[nH]c12)c1cc2cccc(Cl)c2c(=O)n1-c1ccccc1 [duvelisib]
Summary of the method: as §1

gandotinib = compound: Cc1cc(Nc2cc(CN3CCOCC3)c3nc(C)c(Cc4ccc(Cl)cc4F)n3n2)n[nH]1 [gandotinib]
Summary of the method: as §1

tozasertib = compound: Cc1cc(Nc2cc(N3CCN(C)CC3)nc(Sc3ccc(NC(=O)C4CC4)cc3)n2)n[nH]1 [tozasertib]
Summary of the method: as §1

doramapimod = compound: Cc1ccc(-n2nc(C(C)(C)C)cc2NC(=O)Nc2ccc(OCCN3CCOCC3)c3ccccc23)cc1 [doramapimod]
Summary of the method: as §1

bafetinib = compound: Cc1ccc(NC(=O)c2ccc(CN3CC[C@H](N(C)C)C3)c(C(F)(F)F)c2)cc1Nc1nccc(-c2cncnc2)n1 [bafetinib]
Summary of the method: as §1

[6] = compound: Cc1cccc(CC(=O)N2CCc3c2ccc(-c2cn(C)c4ncnc(N)c24)c3F)n1
Summary of the method: as §1

alisertib = compound: COc1cc(Nc2ncc3c(n2)-c2ccc(Cl)cc2C(c2c(F)cccc2OC)=NC3)ccc1C(=O)O [alisertib]
Summary of the method: as §1

gefitinib = compound: COc1cc2ncnc(Nc3ccc(F)c(Cl)c3)c2cc1OCCCN1CCOCC1 [gefitinib]
Summary of the method: as §1

Measured: log2 fold change

SRGN (UniProt P10124)
Chain of UniProt P10124 (P10124 whole entry, looked up): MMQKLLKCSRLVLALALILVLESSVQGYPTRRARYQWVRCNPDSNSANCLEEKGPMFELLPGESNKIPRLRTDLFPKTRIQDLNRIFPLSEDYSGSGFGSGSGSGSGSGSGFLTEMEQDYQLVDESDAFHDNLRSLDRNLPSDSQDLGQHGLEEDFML
inactive: Tubastatin A 0.027 | [1] 0.048 | defactinib 0.175 | [2] 0.065 | encorafenib 0.014 | [3] -0.055 | [4] 0.026 | lapatinib 0.016 | pictilisib -0.181 | crizotinib -0.054 | [5] -0.046 | duvelisib 0.019 | gandotinib -0.097 | tozasertib 0.008 | doramapimod -0.071 | bafetinib -0.17 | [6] 0.192
active: alvocidib -0.509

SKP2 (UniProt Q13309)
Chain of UniProt Q13309 (Q13309 whole entry, looked up): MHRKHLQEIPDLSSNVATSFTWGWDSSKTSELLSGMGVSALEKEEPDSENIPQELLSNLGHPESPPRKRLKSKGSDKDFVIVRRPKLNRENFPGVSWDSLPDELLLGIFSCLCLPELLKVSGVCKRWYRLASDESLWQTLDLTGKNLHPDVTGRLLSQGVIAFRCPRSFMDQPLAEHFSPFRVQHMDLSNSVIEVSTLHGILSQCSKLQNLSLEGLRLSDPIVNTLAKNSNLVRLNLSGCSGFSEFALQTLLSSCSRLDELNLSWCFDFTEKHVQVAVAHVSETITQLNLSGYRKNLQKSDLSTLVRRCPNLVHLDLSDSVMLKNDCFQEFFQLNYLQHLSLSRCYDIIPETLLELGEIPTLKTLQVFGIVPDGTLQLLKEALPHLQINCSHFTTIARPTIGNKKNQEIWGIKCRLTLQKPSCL
inactive: alvocidib -0.048 | Tubastatin A -0.077 | [1] 0.044 | defactinib 0.189 | [2] 0.03 | encorafenib -0.053 | [3] 0.085 | alisertib 0.01 | [4] 0.173 | gefitinib 0.058 | lapatinib -0.275 | crizotinib -0.159 | [5] -0.098 | duvelisib -0.024 | gandotinib -0.075 | tozasertib -0.096 | doramapimod -0.024 | [6] 0.104

SLC35A3 isoform 2 (UniProt Q9Y2D2)
Chain of UniProt Q9Y2D2 (Q9Y2D2 whole entry, looked up): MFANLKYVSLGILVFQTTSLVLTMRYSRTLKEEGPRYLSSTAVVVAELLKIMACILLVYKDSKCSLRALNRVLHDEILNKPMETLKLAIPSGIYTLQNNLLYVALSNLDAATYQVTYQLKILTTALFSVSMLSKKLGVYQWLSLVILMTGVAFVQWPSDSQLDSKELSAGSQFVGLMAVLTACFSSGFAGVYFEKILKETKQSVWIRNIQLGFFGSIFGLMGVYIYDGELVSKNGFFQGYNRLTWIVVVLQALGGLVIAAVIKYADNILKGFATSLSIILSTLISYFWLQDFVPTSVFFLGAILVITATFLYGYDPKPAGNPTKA
active: [5] -1.02
inactive: alvocidib -0.406 | Tubastatin A -0.079 | [1] 0.016 | defactinib 0.069 | encorafenib 0.067 | [3] -0.019 | alisertib 0.069 | [4] -0.019 | gefitinib 0.198 | lapatinib -0.097 | crizotinib -0.267 | gandotinib 0.215 | tozasertib 0.032 | doramapimod 0.095 | [6] 0.332

SLC25A44 (UniProt Q96H78)
Chain of UniProt Q96H78 (Q96H78 whole entry, looked up): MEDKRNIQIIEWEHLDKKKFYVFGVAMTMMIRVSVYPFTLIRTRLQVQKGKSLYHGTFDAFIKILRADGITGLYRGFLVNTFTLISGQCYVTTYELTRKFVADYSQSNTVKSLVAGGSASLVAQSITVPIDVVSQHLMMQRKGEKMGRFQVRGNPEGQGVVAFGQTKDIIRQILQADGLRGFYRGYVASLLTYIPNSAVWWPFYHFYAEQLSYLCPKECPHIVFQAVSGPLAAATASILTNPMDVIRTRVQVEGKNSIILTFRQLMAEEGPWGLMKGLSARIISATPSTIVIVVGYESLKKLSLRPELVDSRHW
inactive: alvocidib -0.05 | Tubastatin A 0.007 | [1] -0.221 | defactinib 0.064 | [2] 0.14 | encorafenib 0.015 | [3] -0.013 | [4] 0.099 | lapatinib -0.031 | pictilisib -0.014 | crizotinib -0.034 | [5] -0.069 | duvelisib 0.233 | gandotinib 0.047 | tozasertib -0.008 | doramapimod -0.01 | bafetinib -0.037 | [6] 0.166

STK36 (UniProt Q9NRP7)
Chain of UniProt Q9NRP7 (Q9NRP7 whole entry, looked up): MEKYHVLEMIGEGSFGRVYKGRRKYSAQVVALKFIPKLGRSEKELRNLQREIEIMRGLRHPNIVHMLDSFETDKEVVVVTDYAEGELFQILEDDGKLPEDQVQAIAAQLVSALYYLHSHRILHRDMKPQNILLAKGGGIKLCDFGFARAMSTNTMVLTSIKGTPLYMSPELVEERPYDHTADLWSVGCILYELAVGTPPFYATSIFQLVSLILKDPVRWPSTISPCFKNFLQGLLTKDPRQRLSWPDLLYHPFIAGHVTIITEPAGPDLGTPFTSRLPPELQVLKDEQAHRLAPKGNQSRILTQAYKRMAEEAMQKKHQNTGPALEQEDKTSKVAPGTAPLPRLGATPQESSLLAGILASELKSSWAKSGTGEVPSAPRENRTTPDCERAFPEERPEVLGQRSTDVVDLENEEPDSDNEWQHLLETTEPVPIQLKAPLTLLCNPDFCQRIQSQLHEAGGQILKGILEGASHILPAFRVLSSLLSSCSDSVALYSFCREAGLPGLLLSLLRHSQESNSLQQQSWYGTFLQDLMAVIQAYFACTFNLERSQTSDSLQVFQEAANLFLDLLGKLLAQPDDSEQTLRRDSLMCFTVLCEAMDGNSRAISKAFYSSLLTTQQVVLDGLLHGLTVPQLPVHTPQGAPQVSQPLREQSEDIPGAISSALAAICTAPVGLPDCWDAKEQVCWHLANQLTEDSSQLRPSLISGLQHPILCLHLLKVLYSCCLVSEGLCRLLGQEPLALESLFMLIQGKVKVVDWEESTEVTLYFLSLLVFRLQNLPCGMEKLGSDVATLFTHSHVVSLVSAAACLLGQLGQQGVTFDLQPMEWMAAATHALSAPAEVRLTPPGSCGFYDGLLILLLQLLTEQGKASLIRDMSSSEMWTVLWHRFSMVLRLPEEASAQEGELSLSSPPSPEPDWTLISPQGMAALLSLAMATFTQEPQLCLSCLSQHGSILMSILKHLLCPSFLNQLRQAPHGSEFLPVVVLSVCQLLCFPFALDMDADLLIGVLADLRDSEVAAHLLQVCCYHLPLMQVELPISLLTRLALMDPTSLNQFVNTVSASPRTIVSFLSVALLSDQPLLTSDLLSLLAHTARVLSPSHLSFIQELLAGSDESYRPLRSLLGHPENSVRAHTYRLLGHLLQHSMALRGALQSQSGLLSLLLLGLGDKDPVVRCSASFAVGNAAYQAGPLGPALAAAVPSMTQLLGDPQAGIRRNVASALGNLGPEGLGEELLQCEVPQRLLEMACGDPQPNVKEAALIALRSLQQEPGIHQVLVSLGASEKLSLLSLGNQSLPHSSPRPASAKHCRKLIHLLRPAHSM
inactive: alvocidib -0.33 | Tubastatin A 0.331 | [1] -0.048 | defactinib -0.263 | [2] 0.528 | encorafenib -0.027 | [3] 0.042 | alisertib 0.081 | [4] 0.199 | gefitinib -0.093 | lapatinib -0.213 | pictilisib -0.007 | crizotinib -0.833 | [5] -0.551 | duvelisib 0.191 | gandotinib 0.284 | tozasertib 0 | doramapimod 0.202 | bafetinib -0.322 | [6] 0.398

SORBS3 (UniProt O60504)
Chain of UniProt O60504 (O60504 whole entry, looked up): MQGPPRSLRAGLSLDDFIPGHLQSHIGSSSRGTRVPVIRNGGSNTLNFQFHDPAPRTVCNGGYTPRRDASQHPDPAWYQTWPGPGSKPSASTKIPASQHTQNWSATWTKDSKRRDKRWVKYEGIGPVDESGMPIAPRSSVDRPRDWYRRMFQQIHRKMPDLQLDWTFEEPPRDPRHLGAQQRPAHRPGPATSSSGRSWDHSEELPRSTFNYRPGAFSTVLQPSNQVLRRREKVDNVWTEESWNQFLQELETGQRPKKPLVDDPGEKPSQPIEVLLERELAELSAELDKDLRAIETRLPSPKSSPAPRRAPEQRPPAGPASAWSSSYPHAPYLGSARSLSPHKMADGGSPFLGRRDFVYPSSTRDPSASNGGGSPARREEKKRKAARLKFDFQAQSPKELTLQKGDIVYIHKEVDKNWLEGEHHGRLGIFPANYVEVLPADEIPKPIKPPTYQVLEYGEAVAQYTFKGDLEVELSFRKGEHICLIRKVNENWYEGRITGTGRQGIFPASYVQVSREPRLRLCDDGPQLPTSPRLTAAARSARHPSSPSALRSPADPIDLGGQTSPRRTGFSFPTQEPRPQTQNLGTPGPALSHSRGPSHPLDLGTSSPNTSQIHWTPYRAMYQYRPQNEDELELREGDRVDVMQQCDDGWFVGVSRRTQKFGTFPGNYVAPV
inactive: alvocidib 0 | Tubastatin A -0.095 | [1] 0.032 | defactinib -0.062 | [2] 0.059 | encorafenib 0.02 | [3] -0.143 | [4] 0.065 | lapatinib 0.072 | pictilisib 0.007 | crizotinib -0.002 | [5] 0.006 | duvelisib -0.127 | gandotinib 0.024 | tozasertib -0.012 | doramapimod -0.019 | bafetinib -0.032 | [6] 0.025

SPHK1 isoform 2 (UniProt Q9NYA1)
Chain of UniProt Q9NYA1 (Q9NYA1 whole entry, looked up): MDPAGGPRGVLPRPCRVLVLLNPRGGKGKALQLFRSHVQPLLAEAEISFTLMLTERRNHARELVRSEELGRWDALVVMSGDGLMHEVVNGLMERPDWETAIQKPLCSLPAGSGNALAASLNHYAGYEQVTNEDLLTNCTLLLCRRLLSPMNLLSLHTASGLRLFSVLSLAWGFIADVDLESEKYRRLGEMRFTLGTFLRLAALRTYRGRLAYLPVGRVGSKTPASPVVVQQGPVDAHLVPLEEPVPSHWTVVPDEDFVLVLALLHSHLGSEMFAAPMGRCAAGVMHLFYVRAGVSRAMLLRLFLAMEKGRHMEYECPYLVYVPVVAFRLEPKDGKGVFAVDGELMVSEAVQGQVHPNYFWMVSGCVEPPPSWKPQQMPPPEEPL
inactive: alvocidib 0.023 | Tubastatin A -0.114 | [1] 0.046 | defactinib 0.076 | [2] -0.175 | encorafenib 0.018 | [3] 0.006 | alisertib 0.045 | [4] 0.022 | gefitinib 0.069 | lapatinib -0.039 | pictilisib 0.001 | crizotinib -0.018 | [5] -0.028 | duvelisib 0.013 | gandotinib 0.033 | tozasertib 0.122 | doramapimod 0.073 | bafetinib -0.007 | [6] -0.041

SSX5 isoform 2 (UniProt O60225)
Chain of UniProt O60225 (O60225 whole entry, looked up): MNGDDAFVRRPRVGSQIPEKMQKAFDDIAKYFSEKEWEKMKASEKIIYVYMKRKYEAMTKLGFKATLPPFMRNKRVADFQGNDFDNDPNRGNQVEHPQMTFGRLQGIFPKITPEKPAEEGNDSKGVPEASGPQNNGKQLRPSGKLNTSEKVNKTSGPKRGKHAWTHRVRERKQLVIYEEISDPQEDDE
inactive: alvocidib -0.096 | Tubastatin A -0.015 | [1] 0.038 | defactinib -0.026 | encorafenib -0.082 | [3] -0.271 | alisertib -0.172 | [4] -0.002 | gefitinib 0.005 | lapatinib 0.042 | pictilisib 0.082 | [5] -0.476 | gandotinib 0.092 | tozasertib 0.085 | bafetinib -0.04 | [6] 0.183

SLC30A6 isoform 2 (UniProt Q6NXT4)
inactive: alvocidib 0.023 | Tubastatin A 0.126 | [1] 0.016 | defactinib 0.011 | encorafenib 0.003 | alisertib 0.003 | [4] -0.18 | gefitinib -0.005 | lapatinib 0.115 | pictilisib -0.027 | crizotinib 0.009 | [5] -0.095 | gandotinib 0.048 | tozasertib 0.114 | doramapimod -0.058 | bafetinib 0.034 | [6] 0.116
active: [3] -0.322

SKA2 (UniProt Q8WVK7)
Chain of UniProt Q8WVK7 (Q8WVK7 whole entry, looked up): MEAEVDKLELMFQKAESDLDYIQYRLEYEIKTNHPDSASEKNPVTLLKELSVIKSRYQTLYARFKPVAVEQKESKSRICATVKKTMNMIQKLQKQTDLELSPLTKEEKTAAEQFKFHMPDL
inactive: alvocidib 0.003 | Tubastatin A -0.119 | [1] -0.077 | defactinib -0.014 | [2] -0.02 | encorafenib 0.032 | [3] -0.001 | alisertib 0.036 | [4] -0.009 | gefitinib 0.006 | lapatinib 0.005 | pictilisib -0.004 | crizotinib 0.027 | [5] 0.048 | duvelisib -0.004 | gandotinib -0.029 | tozasertib 0.048 | doramapimod -0.09 | bafetinib -0.017 | [6] 0.009

STN1 (UniProt Q9H668)
Chain of UniProt Q9H668 (Q9H668 whole entry, looked up): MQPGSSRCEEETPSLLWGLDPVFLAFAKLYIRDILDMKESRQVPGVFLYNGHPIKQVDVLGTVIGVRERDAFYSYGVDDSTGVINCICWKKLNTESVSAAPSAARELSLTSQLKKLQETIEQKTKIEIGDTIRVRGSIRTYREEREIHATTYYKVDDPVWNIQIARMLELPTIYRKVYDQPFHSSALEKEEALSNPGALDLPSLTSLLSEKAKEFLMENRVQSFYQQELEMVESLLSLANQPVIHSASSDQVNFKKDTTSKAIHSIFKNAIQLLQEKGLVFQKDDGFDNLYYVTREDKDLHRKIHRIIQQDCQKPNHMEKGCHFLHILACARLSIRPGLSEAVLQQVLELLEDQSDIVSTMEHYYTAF
active: [4] -0.562
inactive: alvocidib -0.078 | Tubastatin A -0.032 | [1] 0.173 | defactinib 0.016 | encorafenib 0.024 | [3] -0.149 | alisertib -0.026 | gefitinib 0.053 | lapatinib 0.128 | pictilisib -0.201 | crizotinib -0.068 | [5] -0.235 | gandotinib -0.212 | tozasertib -0.059 | doramapimod -0.101 | bafetinib -0.176 | [6] -0.028

SNUPN (UniProt O95149)
Chain of UniProt O95149 (O95149 whole entry, looked up): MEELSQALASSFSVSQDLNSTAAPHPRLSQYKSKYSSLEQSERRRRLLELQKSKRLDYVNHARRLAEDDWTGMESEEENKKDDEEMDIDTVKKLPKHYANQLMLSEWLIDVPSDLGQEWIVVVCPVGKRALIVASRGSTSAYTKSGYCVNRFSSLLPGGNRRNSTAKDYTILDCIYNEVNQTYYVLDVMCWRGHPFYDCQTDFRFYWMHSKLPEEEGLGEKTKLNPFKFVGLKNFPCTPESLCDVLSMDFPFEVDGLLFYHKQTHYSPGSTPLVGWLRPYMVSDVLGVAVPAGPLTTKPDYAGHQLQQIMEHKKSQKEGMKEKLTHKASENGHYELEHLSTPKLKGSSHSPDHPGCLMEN
inactive: alvocidib 0.012 | Tubastatin A 0.028 | [1] -0.173 | defactinib -0.066 | encorafenib 0.006 | [3] 0.155 | alisertib -0.007 | [4] -0.009 | gefitinib 0.076 | lapatinib 0.026 | pictilisib -0.083 | crizotinib -0.03 | [5] -0.009 | gandotinib -0.036 | tozasertib 0.023 | doramapimod -0.002 | bafetinib -0.061 | [6] 0.006
